Shown is part of a subset that was picked to be rich in hits.
LmPK inhibitor – blocks Leishmania mexicana pyruvate kinase activity; Q27686; Potency, µM (highest dose often 57.5 µM), actives largely listed as inhibitors; hit rate 0.37% among 290,000; purified LmPK, Kinase-Glo ATP luminescence, 1 h
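ATP generated from ADP (0.1 mM) and PEP (0.5 mM) by 0.1 nM LmPK over 1 h at room temperature (pH 7.2 imidazole buffer) was detected by coupled luciferase luminescence. Values were normalized to uninhibited and no-enzyme wells.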
Tb PYK inh – T. brucei pyruvate kinase inhibition; hit rate 0.12% among 410,000; AID 624173; TbPYK enzyme, Kinase-Glo Plus ATP luminescence, 45 min; Potency, µM (titrated, usually from 76.8 µM), actives largely listed as inhibitors; Q57TT1; also: nearly all actives have a fitted effect of over 50% in size
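TbPYK + substrate in 50 mM TEA pH 7.2, 100 mM KCl, 10 mM MgCl2, 0.05% BSA, 0.01% Tween-20; cpd pinned; ADP 130 uM final; 45 min RT; Kinase-Glo Plus 10 min; luminescence endpoint.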
FBPA Giardia inh – Giardia lamblia aldolase inhibition; A8B2U2; purified Giardia FBPA; Potency, µM (highest dose often 59.6 µM), hits mostly inhibitors; hit rate 0.71% among 290,000; also: nearly all actives have a fitted effect of over 55% in size
Target sequence (A8B2U2 whole entry, looked up): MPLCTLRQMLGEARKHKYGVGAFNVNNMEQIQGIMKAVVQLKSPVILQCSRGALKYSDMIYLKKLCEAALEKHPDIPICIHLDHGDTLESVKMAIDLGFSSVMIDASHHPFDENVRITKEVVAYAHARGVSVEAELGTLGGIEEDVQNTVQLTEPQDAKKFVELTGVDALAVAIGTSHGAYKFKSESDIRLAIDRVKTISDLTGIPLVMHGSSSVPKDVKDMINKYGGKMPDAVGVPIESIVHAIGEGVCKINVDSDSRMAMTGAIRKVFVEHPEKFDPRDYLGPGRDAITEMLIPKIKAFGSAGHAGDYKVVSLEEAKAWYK
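40 nM FBPA preincubated 10 min at RT with compound (up to 57.5 uM final), then substrate plus GAPDH/TPI/NAD/arsenate coupling and diaphorase/resazurin added. Fluorescence read after 20 min at RT, 525/598 nm.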
CHX counter – affects cycloheximide protein synthesis inhibition readout, counter-screen; cell reporter, cycloheximide protein synthesis inhibition counterscreen; max response, %; hit rate 12% among 300,000; AID 2314; in the data active = max response mostly above about 13%, no sharp cut-off; inactive = mostly below about 14%; also: read at 38.3 µM for the half of the compounds with a filed dose
Shiga toxin inh – inhibitors of Shiga toxin in Vero cells; hit rate 9.2% among 290,000; Vero cells, Shiga toxin protein synthesis inhibition reporter; AID 2315; inhibition, % at 38.7 µM; in the data active = inhibition mostly above about 28%, no sharp cut-off; inactive = mostly below about 43%
RE007 growth inh – less growth of the S. pombe RE007 Vpr strain. hit rate 0.21% among 360,000. Potency, µM (highest dose often 92.2 µM), hits mostly inhibitors. S. pombe RE007 Vpr strain, BacTiter-Glo ATP luminescence, 24 h; active = well fitted falling curve with a large enough effect; inconclusive = small, poorly fitted or top-dose-only effect; inactive = no such curve, though single readings can be large or run the other way; also: nearly all actives have a fitted effect of over 50% in size
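Fission yeast RE007 carrying one integrated HIV-1 vpr copy, seeded at OD 0.01 in PMG+AL medium with 23 nL pinned compound. Grown 24 h at 30 degrees; viability read by BacTiter-Glo luminescence after 5 min.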
A number is an active result; [ ] = dose if it differs, or a comment. Unless noted, calls follow the shape of the dose curve; as a rule, active = well fitted curve in the direction sought with a large enough effect; inconclusive = small, poorly fitted or top-dose-only effect, or another doubt; inactive = no such curve, though single readings can be large; an effect the other way counts as inactive or inconclusive.

COc1ccc(C(=O)Sc2nncc3ccccc23)cc1 was read as LmPK inhibitor inactive, Tb PYK inh inactive, FBPA Giardia inh inactive, CHX counter 20.2, Shiga toxin inh inactive and RE007 growth inh inactive.
For COc1ccccc1CNC(=O)c1c(O)nc2c(C)cccn2c1=O the results were Tb PYK inh inactive.
`c1ccc(-c2ccc(-c3nc(-c4ccccn4)no3)cc2)cc1` gave LmPK inhibitor 14µM, Tb PYK inh inconclusive, FBPA Giardia inh inactive, CHX counter inactive, Shiga toxin inh inactive and RE007 growth inh 40µM.
CCOc1ccc(C(=O)NCC(=O)Nc2ccc3c(c2)OCO3)cc1OCC was read as Tb PYK inh inactive and RE007 growth inh inactive.
Screening COc1cc2c(cc1OC)[C@H](C)N(CC1C(=O)O[C@@H]3C[C@@]4(C)CCC[C@H](C)[C@@]45OC5[C@H]13)CC2 (stereo partly specified) returned FBPA Giardia inh inactive.
For C=C(C)CSc1nc2sc3c(c2c(=O)n1CCCC)CCCC3 the results were Tb PYK inh inactive.
For Cc1ccc(NC(=O)Cn2c(=O)n(Cc3ccc(F)cc3)c(=O)c3cccnc32)cc1C the results were Tb PYK inh inactive.
Screening COc1ccc(-c2nn(C)c3sc(C(=O)N4CCN(c5cccc(C)c5C)CC4)cc23)cc1OC returned Tb PYK inh inactive.
`CSc1ccccc1NC(=O)c1ccc(Br)o1` gave LmPK inhibitor inactive, Tb PYK inh inactive, FBPA Giardia inh inactive, CHX counter 35.8, Shiga toxin inh 45.0 and RE007 growth inh inactive.
For Cc1cc2oc(C(=O)Nc3cccc(-c4nc5ccccc5o4)c3)c(C)c2cc1Cl the results were Tb PYK inh inactive.
`O=C(Nc1nc2ccsc2c(=O)s1)c1ccc(F)cc1` gave LmPK inhibitor inactive, Tb PYK inh inactive, FBPA Giardia inh inactive, CHX counter 45, Shiga toxin inh 81 and RE007 growth inh inactive.
`COc1ccc(C(=O)N2CCN(C3CCN(Cc4ccccc4)CC3)CC2)cc1OC` gave LmPK inhibitor inactive, Tb PYK inh inactive, FBPA Giardia inh inconclusive, CHX counter inactive, Shiga toxin inh inactive and RE007 growth inh inactive.
Screening CC(C)c1ccc(OCC(=O)NCCO)cc1 returned LmPK inhibitor inactive, Tb PYK inh inactive, FBPA Giardia inh inactive, CHX counter 52.5, Shiga toxin inh 92.5 and RE007 growth inh inactive.
`Cc1occc1C(=O)NNC(=S)Nc1ccccc1` gave LmPK inhibitor inactive, Tb PYK inh inactive, FBPA Giardia inh inactive, CHX counter 35.0, Shiga toxin inh 76.6 and RE007 growth inh inactive.
O=C(Nc1nnc(C2CC2)s1)c1ccncc1 was read as LmPK inhibitor inactive, Tb PYK inh inactive, CHX counter inactive, Shiga toxin inh inactive and RE007 growth inh inactive.
`COC(=O)c1c(NC(=O)CCCOc2ccccc2C)sc2c1CCC2` gave Tb PYK inh inactive.
O=C(NC(=S)Nc1ccccc1O)c1ccc(Cl)cc1Cl was read as LmPK inhibitor inactive, Tb PYK inh inactive, FBPA Giardia inh inactive, CHX counter 30.4, Shiga toxin inh 94.2 and RE007 growth inh inconclusive.
Screening Cc1cc(C(=O)COC(=O)c2cc(O)c3ccccc3c2O)c(C)n1CC1CCCO1 (stereo unspecified) returned LmPK inhibitor inactive, Tb PYK inh inconclusive, FBPA Giardia inh inconclusive, CHX counter 14.4, Shiga toxin inh inactive and RE007 growth inh inactive.
For O=C(C=Cc1cccc(O)c1)c1ccccc1O the results were Tb PYK inh inactive and RE007 growth inh 25µM.
Cc1c(C(=O)NC2CC(C)(C)NC(C)(C)C2)oc2c(Cl)cccc12 was read as Tb PYK inh inactive and RE007 growth inh inactive.
Screening CCCCN(C)CCNC(=O)c1cc2cc3ccc(OC)cc3nc2o1 returned LmPK inhibitor inactive, Tb PYK inh inactive, FBPA Giardia inh inactive, CHX counter inactive, Shiga toxin inh inactive and RE007 growth inh inconclusive.
For COC(=O)c1ccc(N2CCN(CC(=O)c3ccc(-c4ccccc4)cc3)CC2)c([N+](=O)[O-])c1 the results were LmPK inhibitor inactive, Tb PYK inh inactive, FBPA Giardia inh inactive, CHX counter 85, Shiga toxin inh 60 and RE007 growth inh inactive.
`COc1ccc(OCC(=O)Nc2nc3ccccc3[nH]2)cc1` gave LmPK inhibitor inactive, Tb PYK inh inactive, FBPA Giardia inh inactive, CHX counter 22, Shiga toxin inh 38 and RE007 growth inh inactive.
`O=C(Nc1cccc(Br)c1)N1CCC(CN2CCCCCC2)CC1` gave Tb PYK inh inactive.
Screening Cc1[nH]n(-c2ccccc2)c(=O)c1C=Nc1ccc(S(=O)(=O)N(C)C)cc1 returned LmPK inhibitor inactive, Tb PYK inh inactive, FBPA Giardia inh inactive, CHX counter inactive, Shiga toxin inh inactive and RE007 growth inh inactive.
CC(=O)c1cccc(NC(=O)c2ccc(C)o2)c1 was read as LmPK inhibitor inactive, Tb PYK inh inactive, FBPA Giardia inh inactive, CHX counter 26, Shiga toxin inh inactive and RE007 growth inh inactive.
`C#CCOC(=O)Nc1ccc(OCC(F)(F)F)nc1` gave LmPK inhibitor inactive, Tb PYK inh inactive, FBPA Giardia inh inactive, CHX counter 21, Shiga toxin inh 46 and RE007 growth inh inactive.
Screening CCOc1ccc(NC(=S)NC(=O)c2c(Br)cnn2C)c([N+](=O)[O-])c1 returned LmPK inhibitor inactive, Tb PYK inh inactive, FBPA Giardia inh inactive, CHX counter inactive, Shiga toxin inh inactive and RE007 growth inh inactive.
Screening COc1ccccc1C(=O)NCCC(=O)Nc1cccc(C)n1 returned LmPK inhibitor inactive, Tb PYK inh inactive, CHX counter 22, Shiga toxin inh inactive and RE007 growth inh inactive.
